Compounds with a hit are over-represented: about 2.7% of the library has one in this group of screens.
A549 viability – kills or reduces viability of A549 cells in Nrf2 counter-screen; A549 ARE-Fluc cells, CellTiter-Fluor viability, 18-24 h; 390,000 compounds, 0.16% hits; Potency, µM (doses to about 46 µM), for the others: top-dose activity change, negative = cytotoxicity, usual class: inhibitors; also: potency is read from the fitted curve at half-maximal effect; % is scaled to controls: 0 for no effect and ±100 for the full control effect
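A549 ARE-Fluc cells in 5% FBS OPTI-MEM, 5000 cells/well, rested 2 h then exposed to compounds in concentration-response for 18-24 h at 37 °C. Viability by CellTiter-Fluor fluorescence (Ex 405/Em 525) after 30 min; luciferase luminescence (BugLite, 15 min, RT) read afterwards.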
12-LOX inh – blocks human arachidonate 12S-lipoxygenase; P18054; purified 12hLO, xylenol orange hydroperoxide absorbance; Potency, µM (titrated, usually from 108 µM), for the others: at the top dose activity change, negative = inhibition, hits mostly inhibitors; 580,000 compounds, 1.1% hits; also: potency is read from the fitted curve at half-maximal effect; % is scaled to controls: 0 for no effect and ±100 for the full control effect
Target sequence (P18054 whole entry, looked up): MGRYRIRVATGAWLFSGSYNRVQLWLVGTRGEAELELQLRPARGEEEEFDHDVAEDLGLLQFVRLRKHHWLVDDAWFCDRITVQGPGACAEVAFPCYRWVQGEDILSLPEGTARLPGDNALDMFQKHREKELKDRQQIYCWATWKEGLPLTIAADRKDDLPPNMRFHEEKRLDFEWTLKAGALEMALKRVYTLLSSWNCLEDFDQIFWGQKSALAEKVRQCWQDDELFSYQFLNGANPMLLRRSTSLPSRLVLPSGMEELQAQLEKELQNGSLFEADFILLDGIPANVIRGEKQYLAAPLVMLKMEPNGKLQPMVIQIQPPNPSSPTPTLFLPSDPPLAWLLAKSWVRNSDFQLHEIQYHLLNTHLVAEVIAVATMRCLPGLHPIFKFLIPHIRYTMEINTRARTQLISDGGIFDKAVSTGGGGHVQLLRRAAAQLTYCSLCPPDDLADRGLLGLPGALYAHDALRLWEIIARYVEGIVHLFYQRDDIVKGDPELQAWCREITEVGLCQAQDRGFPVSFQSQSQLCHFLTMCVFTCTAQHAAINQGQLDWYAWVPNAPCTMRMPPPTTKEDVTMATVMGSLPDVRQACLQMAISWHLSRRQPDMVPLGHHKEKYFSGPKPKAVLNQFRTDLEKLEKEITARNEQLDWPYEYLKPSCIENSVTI
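Hydroperoxide product was detected by ferrous iron/xylenol orange as the 573 to 405 nm absorbance ratio. Arachidonic acid at 40 uM (final) was turned over for 30 min at room temperature by 150 nM human 12hLO, pH 7.0 Hepes buffer, after 15 min compound preincubation.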
Nrf2 activator – activators of Nrf2 (ARE) signaling | AREc32 ARE-luciferase reporter (MCF7-derived line), luminescence, 24 h | Potency, µM (top dose mostly 46.1 µM), for inactives: at the highest dose activation, hits mostly activators | 410,000 compounds, 0.31% hits | AID 624171; also: potency is read from the fitted curve at half-maximal effect; % of control where 0% means no effect; nearly all actives have a fitted effect of over 65% in size
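Reporter line AREc32 (ARE-Fluc), seeded overnight in OPTI-MEM with 5% FBS; compound pin-transferred, 24 hr at 37 deg C, 5% CO2; luminescent read-out.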
LDHA block – LDHA (human) enzyme inhibition. P00338. purified LDHA, NADH/diaphorase-resazurin fluorescence; hits give low values. activity change, % (values are at about 110 or 230 µM). 480,000 compounds, 0.15% hits. AID 1347041; in the data active = activity change below about -30%; inconclusive = mostly about -25% to -30%;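 also: plate controls were DMSO wells for no effect and wells without enzyme for full effect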
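LDH5 2 nM; NADH 0.06 mM, pyruvate 0.2 mM; 200 mM Tris pH 7.4, EDTA, Tween-20; 5 min RT. Detection: diaphorase 0.133 mg/mL + resazurin 37 µM, fluorescence ex540/em590 at 0 and 20 min; normalized to enzyme-free and DMSO wells.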
mIDH1 inhibitor – blocks human mutant IDH1 R132H enzyme | Potency, µM (top dose mostly 76.6 µM), inactives show at the top dose activity change, negative = inhibition, actives largely listed as inhibitors | IDH1-R132H enzyme, NADPH consumption, diaphorase/resazurin fluorescence | O75874 | 390,000 compounds, 0.093% hits; also: potency is read from the fitted curve at half-maximal effect; % is scaled to controls: 0 for no effect and ±100 for the full control effect; nearly all actives have a fitted effect of over 65% in size
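IDH1-R132H (0.5 ug/mL dispensed) in pH 7.5 Tris buffer was preincubated 30 min with compound, then given a substrate mix of 0.016 mM NADPH and 2 mM alpha-KG for 80 min at room temperature; remaining NADPH was read by diaphorase/resazurin fluorescence.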
Nrf2 block – blocks Nrf2 signaling | 360,000 compounds, 2.1% hits | AID 504444 | A549 ARE-Fluc reporter, luciferase luminescence, 18-24 h | Potency, µM (titrated, usually from 46 µM), inactives show at the top dose activity change, negative = inhibition, usual class: inhibitors; also: potency is read from the fitted curve at half-maximal effect; % is scaled to controls: 0 for no effect and ±100 for the full control effect; nearly all actives have a fitted effect of over 60% in size
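Reporter: ARE-Fluc in A549. Exposure: 18-24 h, 37 °C, 5% CO2, 5% FBS OPTI-MEM. Readouts: fluorescent cytotoxicity (CellTiter-Fluor), then luminescent Nrf2 signal after BugLite.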
* marks the source's active call; other numbers are inactive results; ? = inconclusive; / = no result given; ! = not active in a repeat; [ ] = another dose, or the depositor's remark. Unless noted, calls follow the shape of the dose curve; as a rule, active = well fitted curve in the direction sought with a large enough effect; inconclusive = small, poorly fitted or top-dose-only effect, or another doubt; inactive = no such curve, though single readings can be large; an effect the other way counts as inactive or inconclusive.

SMILES	A549 viability	12-LOX inh	Nrf2 activator	LDHA block	mIDH1 inhibitor	Nrf2 block
Oc1ccc(Br)cc1/C=N/n1c(COc2ccccc2)n[nH]c1=S	1%	8.9µM*	2%	-4	-6%	-2%
O=C(O)Cn1nc2c3c(cccc3c1=O)-c1ccccc1-2	-1%	-2%	0%	0	-14%	-22%
Cc1cccn2cc(CNS(=O)(=O)c3ccc4ccccc4c3)nc12	-7%	32%	0%	-7	5%	13µM*
CCn1c(N2CCN(CC(N)=O)CC2)nc2c1c(=O)[nH]c(=O)n2C	/	-2%	/	11	/	/
O=C(O)c1cccc(N/N=C/c2cccc3ccccc23)c1	-2%	?	0%	-6	4%	?
COc1ccc(-c2noc(N3CCC(C(=O)N4CCN(c5ccccn5)CC4)CC3)n2)cc1	-27%	0%	0%	-1	3%	18µM*
CCC1CSC(Nc2ccc(C(=O)/C=C/c3cccc(C)c3)cc2)=N1 (stereo not drawn)	-18%	-3%	0%	2	4%	23µM*
COc1ccc(-c2nnn(CC(=O)N3CCN(c4ccc(F)cc4)CC3)n2)cc1	2%	21%	0%	-2	1%	11%
Cc1cc(C)n(-c2nc(Nc3ccccc3)nc(-n3nc(C)cc3C)n2)n1	-2%	12%	0%	-9	0%	-6%
CCc1ccc2cc3c(cc2n1)C(=O)c1ccccc1-3	/	7.9µM*	23%	-3	/	/
Cc1ccsc1CNS(=O)(=O)c1cccs1	/	4%	/	-2	/	/
O=c1c2ccc(F)cc2sn1-c1ccccc1	/	0.35µM*	23%	-13	-4%	/
CCOc1ccc(N(CC(=O)N2CCC(Cc3ccccc3)CC2)S(C)(=O)=O)cc1	-7%	-3%	0%	4	-1%	26µM*
COCC(C)N1C(=O)Cc2c1nc(N)c1c(N)nc(N3CCN(c4ccccc4F)CC3)c(C#N)c21 (stereo not drawn)	-11%	-15%	0%	-10	-8%	12µM*
CC(Sc1nc(CN2CCOCC2)nc2ccccc12)C(=O)NC1CC1 (stereo not drawn)	/	0%	/	-2	/	/
COc1ccc(N=C2NC(=O)/C(=C/C=C/c3ccccc3)S2)cc1	-14%	248%	3%	-10	20%	-18%
Cc1ccc(C(=O)c2oc3ccccc3c2NC(=O)c2cc(-c3cc(C)ccc3O)n[nH]2)cc1	-26%	6%	3%	-8	-13%	26µM*
O=C(c1ccncc1)N(Cc1ccccc1)Cc1cc2ccccc2[nH]c1=O	/	1%	/	1	/	/
Cc1ccc(/C=C2/C(=O)ON=C2c2ccccc2)o1	-18%	10µM*	3%	2	-31%	?
FC(F)(F)c1ccc(N2CCN(c3cc(-c4ccccc4)nc4ncnn34)CC2)nc1	?	15%	6%	-2	-3%	15µM*
Cc1cc(-c2nn3c(-c4cccs4)nnc3s2)n(C)n1	/	10%	/	5	/	/
O=C(NC1CCCc2ccccc21)C1CC=CCC1 (stereo not drawn)	/	-17%	/	-4	/	/
c1cncc(-c2cncnc2NC2CCNCC2)c1	/	7.9µM*	/	/	/	/
CCCCOc1ccc2c(-c3ccccc3)cc(=O)oc2c1	/	?	/	-11	/	/
O=c1[nH]c(-n2cccc2)c(-c2c(-c3cccc(Cl)c3)[nH]c3[nH]c(=O)[nH]c(=O)c23)c(=O)[nH]1	/	?	/	-15	/	/
SMILES	A549 viability	12-LOX inh	Nrf2 activator	LDHA block	mIDH1 inhibitor	Nrf2 block
Cc1ccc2nc3c(nc2c1C)CCCC3	3%	-23%	0%	-3	0%	1%
C/C(=N\NC(=O)Cn1c(C)nc2ccccc21)c1cccs1	-10%	5%	2%	-1	5%	16µM*
O=[N+]([O-])c1ccc(C(O)C[n+]2ccccc2)cc1 (stereo not drawn)	6%	/	0%	-30*	-2%	-11%
CN(C)/C(CN1CCN(C=O)CC1)=C1\N=C(c2ccccc2)OC1=O	2%	7%	-1%	4	2%	23µM*
O=C(NC12CC3CC(CC(C3)C1)C2)c1ccc(Cl)cc1	/	0%	/	9	/	/
O=C(O)C1C(c2ccccc2)C(C(=O)Oc2cccc3ccccc23)C1c1ccccc1 (stereo not drawn)	/	?	/	-15	/	/

Screening results deposited in PubChem by National Center for Advancing Translational Sciences (NCATS).
